Experimental findings from PubChem BioAssay (NCI) are described below.

About 83,000 compounds went through this panel and 20% of them were active in at least one assay; those are over-represented in the sample as a whole.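 Percent growth is the endpoint: 0 to 100 indicates growth inhibition (40 means 60% inhibition), 0 means no net growth, and negative values indicate cell death.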 A number with no mark means an inactive call. Activity calls are given as the source filed them. The calls were made as follows: active = growth percent below 10; inactive = the rest. *1 amine or outer side, *2 acyl side, *3 side chain or, on linkers, in order; H or OH if unused. Where a SMILES comes first, the peptide text is derived from it. [ ]: non-standard residue; d: D form. The star is where a group is joined. X5 = CCC(=O)CC1CC(C)CC(C(=O)[*:2])N1[*:1]; X4 = CCCCCCCCC(C)C(=O)*; Aib = CC(C)(N)C(=O)O; X6 = CC(CN(C)CCO)N*

Test in all cases: NCI-60 one-dose screen, 48 h (100 = growth as untreated, 0 = no growth, -100 = all killed)
Common to all, as to conditions: 10 µM unless noted

For experiment [1], the system named is SR leukemia.
Experiment [2] has as its system RPMI-8226 leukemia.
The test system of experiment [3] is OVCAR-5 ovarian.
Experiment [4] has as its system OVCAR-4 ovarian.
Experiment [5] relates to SK-OV-3 ovarian.
For experiment [6], the system named is IGROV1 ovarian.
Experiment [7] has as its system OVCAR-3 ovarian.
Experiment [8] relates to HS 578T breast.
Experiment [9] deals with NCI/ADR-RES ovarian.
The subject of experiment [10] is OVCAR-8 ovarian.

For `COc1ccc2c(c1OC)OCC(CN(C)C)C2=O` (stereo not given), the growth in [1] was 78.2%; in [2], -40.8% (active); in experiment [3] it was 92.9%; in experiment [4], -50.8% (active); in experiment [5], 108%; in experiment [6], 93.3%. In addition, the results for the growth in experiment [7], in [8] and in [9] were 92.4%, 106% and 106%, respectively.

Turning to `Clc1ccc(Cc2nc3ccccc3s2)cc1`, the growth is 84.4% in experiment [1]; 101% in experiment [2]; 102% in experiment [10]; 91% in experiment [4]; 128% in experiment [5]; 91.7% in experiment [6]. In addition, the growth is 98.1% in experiment [7], 100% in experiment [8] and 94.9% in experiment [9].

With `CCCCCCCCC(C)C(=O)N1CCCC1C(=O)N1C(CC(=O)CC)CC(C)CC1C(=O)NC(C)C(=O)NC(C)(C)C(=O)NC(C)(C)C(=O)NC(C(=O)NC(C)C(=O)NC(C)(C)C(=O)NC(C)(C)C(=O)NC(C)CN(C)CCO)C(C)CC` (stereo not given) (X4-P[X5]A[Aib][Aib]IA[Aib][Aib]-X6; configuration not given here), the growth in experiment [1] was -44.2% (active); in experiment [2], -42.5% (active); in experiment [3], -82.2% (active); in experiment [4], -12.9% (active); in experiment [5] it was -23.8% (active); in experiment [6], -60.3% (active). The growth in experiment [7] was -54.6% (active).

For the molecule `O=C1C=CC(=O)N1C1CCCCCCCCCCC1`, the growth in experiment [1] is 5.7% (active); in experiment [10] it was 86%; in [3], 99.8%; in experiment [4] it was 89.5%; in experiment [5], 90.6%; in [6], 80.3%. In addition, the figures for the growth in experiment [7] and in experiment [8] were 53% and 108%, respectively.

On to `COc1cc(/C=C/C(=O)CC(=O)/C=C/c2ccc(O)c(OC)c2)ccc1O`, for which the growth is -5.89% (active) in [1]; -30.3% (active) in experiment [2]; 61.1% in experiment [3]; 65.8% in [4]; 75.3% in experiment [5]; 37.3% in [7]. The results for the growth in experiment [8] and in [9] were 55.6% and 37.2%, respectively.

As for `O=C(O)c1cc2c(s1)C(=O)c1sccc1C2=O`, the growth in [1] was -12.3% (active); in experiment [2], 74.3%; in experiment [3], 78.3%; in experiment [4], -6.65% (active); in experiment [5], 115%; in experiment [6], 56.3%. For the same molecule, the growth in experiment [7] is -18.6% (active); in experiment [8], -18.8% (active).

For the molecule `O=C1C=C(Cl)C(=O)c2ccccc21`, the growth in experiment [1] is 94.7%; in [10] it was 91.6%; in [3], 113%; in experiment [4], 92.5%; in experiment [5] it was 94.7%; in experiment [6], 92.3%. In addition, the growth is 89.8% in experiment [7] and 111% in [8].

For `CCN(CC)CC(O)CNc1ccc(NCC2CO2)c2c1C(=O)c1ccccc1C2=O` (stereo not given), the growth in [1] was -4.42% (active); in [2], -40.8% (active); in experiment [5] it was 22.5%; in experiment [6] it was -59.1% (active); in experiment [7] it was -1.52% (active); in experiment [8], -40.4% (active). Moreover, the growth in experiment [9] was -1.62% (active).

As for `O=C(c1ccccc1)N(CCCl)C(=O)N(CCCl)C(=O)c1ccccc1`, the growth was 94.4% in [1]; 101% in experiment [2]; 98.5% in experiment [10]; 105% in experiment [4]; 104% in [5]; 103% in experiment [6]. In addition, the growth in experiment [7] is 107%; in experiment [8] it was 110%; in experiment [9], 91.8%.

Regarding `Oc1ccc(Br)cc1Sc1cc(Br)ccc1O`, the growth in [1] was 41.4%; in [10], 51.4%; in [3], 105%; in experiment [4], 37.3%; in experiment [5], 98.3%; in experiment [6], 81.5%. Further, the growth in experiment [7] was 28.9%.

Regarding `O=C(Nc1ccc(Cl)c(Cl)c1)Nc1ccccc1O`, the growth in [1] was 87%; in [10], 67.1%; in [3] it was 98.7%; in experiment [4] it was 67.1%; in [5] it was 89.2%; in [6], 72.7%. Besides, the growth in [7] is 79.6%; in experiment [8] it was 106%; in experiment [9], 63.8%.

Turning to `CCCOS(=O)(=O)c1ccccc1`, the growth in experiment [1] was 108%; in experiment [10], 104%; in [3] it was 93%; in experiment [4], 123%; in [5], 91.9%; in experiment [6] it was 104%. In addition, the growth in [7] is 107%; in experiment [8], 126%; in experiment [9], 110%.

`COc1ccc(NC(=O)/C(=C/N2C(=O)/C(=C/c3ccc(OC)c(OC)c3)NC2=S)C(C)=O)cc1`: the growth is 76.6% in experiment [2]; 80.8% in experiment [10]; 99.3% in [3]; 85.1% in experiment [4]; 55.9% in experiment [5]; 74.7% in [6]. For the same molecule, the results for the growth in [7] and in experiment [8] were 79% and 40.7%, respectively.

For the molecule `Cc1ccc(NC2=CC(=O)C(=O)c3ccccc32)cc1`, the growth in experiment [1] was 25.9%; in experiment [10] it was 25%; in experiment [3] it was -25.4% (active); in [4], -0.0623% (active); in [5], 79.9%; in experiment [6], 17.6%. For the same molecule, the results for the growth in experiment [7], in [8] and in experiment [9] were 13.7%, 16.3% and 19.3%, respectively.
